Sequences and labels used below:
T1: UNK ZnF1-6 (called full-length) (human, UniProt Q9C0B0 30-357)
T1 sequence: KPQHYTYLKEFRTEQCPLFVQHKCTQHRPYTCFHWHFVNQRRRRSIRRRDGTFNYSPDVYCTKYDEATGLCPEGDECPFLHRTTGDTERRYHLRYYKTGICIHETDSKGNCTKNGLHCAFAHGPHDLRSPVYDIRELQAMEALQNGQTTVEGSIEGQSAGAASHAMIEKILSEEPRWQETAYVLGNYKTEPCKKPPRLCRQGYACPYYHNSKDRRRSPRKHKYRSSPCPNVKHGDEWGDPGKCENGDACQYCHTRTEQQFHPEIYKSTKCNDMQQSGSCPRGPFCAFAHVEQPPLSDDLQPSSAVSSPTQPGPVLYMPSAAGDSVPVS

B1: chr8:58582127:58582250:+|3pUTR|ENSG00000137575|unk|FALSE|bound_elsewhere (ssRNA)
RNA: GGGAGUUCUACAGUCCGACGAUCUUCAUAUUACUUUAGUUCUAUAGCAUACUUGCAUCUUUAACAUGCUAUCAUAGUACAUUUAGAAUGAUUGCCUUUGAUUUUUUUUUUAAAUUCUGUGUGUGUGUGUGUAAAAUGCCAAUUCAACAGAGGAUUGAGCAUCA
B2: chr13:52036708:52036809:-|3pUTR|ENSG00000197168|unk|FALSE|unique (ssRNA)
RNA: GGGAGUUCUACAGUCCGACGAUCGUAGAACUUUUGAAUAUAGCCAUUAAUAUUUUUACUUUAAAGUUUCUAUUAAGAAAUCUUAGGCCGGGCAGUCUCAUCACUUUGGGAGGCCAAGGCAGGCAGAUCAUGAGGUCAGGAGUUCAACAGAGGAUUGAGCAUCA
B3: chr1:3780741:3780842:-|3pUTR|ENSG00000130764|unk|total|mutant (ssRNA)
RNA: GGGAGUUCUACAGUCCGACGAUCCCAAGCCGCUGGGACUACAGGUGUGUGCCACUAAGCUCAGCUAAUUUUUGUAUUUUCCGCCGAGACGGGGUUUCACCAUUUUGACCAGGAUGGUCUUGAUCUCUUGACCUCAUGAUCUGUCAACAGAGGAUUGAGCAUCA
B4: chr20:45898604:45898705:+|3pUTR|ENSG00000064601|unk|total|mutant (ssRNA)
RNA: GGGAGUUCUACAGUCCGACGAUCAGAGCCCUGUACAUCCCAGACUGGGCCCAGGGUCUCCCACCGACAGCCUGGGGGCAAGUCCGCACUUUAUUCCCGCAGCAGUUCCUGAAUGGGGUGGCCUGGCCCCUUCUCUGCUUAAAGCAACAGAGGAUUGAGCAUCA
B5: chr17:47844907:47847298:-|three_prime_utr|ENSG00000189120|control|control|control (ssRNA)
RNA: GGGAGUUCUACAGUCCGACGAUCAAGGUGCGUAUUUAUUCAGGGAGGAGGAAAAGUGGUGCAGGGACAGGGAGAUGGGGCGCUAGGGGUUCUUAGUCUCUGGGGCUACUAGGCAGGAUGAAUUUGACUGGGUCGGUAGGAGCUCAACAGAGGAUUGAGCAUCA
B6: chr17:67340809:67340863:-|CDS_3pUTR|ENSG00000197170|msi1_unk|FALSE|overlapping (ssRNA)
RNA: GGGAGUUCUACAGUCCGACGAUCACAAAACUACGCAUCUCAUAGCCAAAGAGGAGAUGAUACAUAAUCUACAAUAAGGGUCUUAGUGCUUUAGAAAAAAGUUAAAAUUGGAAGUCAUUAAAAAAAGACUGUUAUAAUGGUGUACAACAGAGGAUUGAGCAUCA
B7: chr6:142752714:142752806:-|3pUTR|ENSG00000010818|msi1_unk|FALSE|overlapping (ssRNA)
RNA: GGGAGUUCUACAGUCCGACGAUCUUUUCUUUACUUUGCUUAUAUUCUUAUAAGCAUUUUUUAGCAGUAAUUUGUACAUAUUUUAGAAUUUGUGUAUCUGCUUUGUAAUAAAUGUAAUUUCUUUCCUUUUUUGGACACUUGGAUCAACAGAGGAUUGAGCAUCA
B8: chr5:134606522:134606623:-|3pUTR|ENSG00000152700|msi1_unk|total|mutant (ssRNA)
RNA: GGGAGUUCUACAGUCCGACGAUCAACUAUAAACCAUAUUUAAAAGCUCAUCAUGUUAAAUUUUUUAUGUACUUUUCUGGAACCCGUUUUUAAAUUUCCGAUUAUAUGUCCACCUAUCUUAAGUGUACAGUUAAUAAUCCGCUUCAACAGAGGAUUGAGCAUCA
B9: ENSG00000070961:be:win_251|CDS|ENSG00000070961|bound_else_gene|NA|bound_elsewhere_windowed (ssRNA)
RNA: GGGAGUUCUACAGUCCGACGAUCUGUUUGGAAAGAAUUUUAUACCUCCUAAAAAGCCAAAAACCUUUCUUCAAUUAGUAUGGGAAGCAUUACAAGAUGUCACUUUAAUUAUAUUAGAAAUUGCAGCCAUAGUAUCAUUGGGCCCAACAGAGGAUUGAGCAUCA
B10: ENSG00000070961:be:win_6051|3pUTR|ENSG00000070961|bound_else_gene|NA|bound_elsewhere_windowed (ssRNA)
RNA: GGGAGUUCUACAGUCCGACGAUCCAGAAAUUUCCAGAGCAUUAUGUAGGUAGAAAAAAAUGCAAGCAAGCUGUUAAAGAUCUUGGAUCCCAUUAUAUAGUAUGUAUAGCUGAAAUCUGUAAUUCAAUCACUUUUUCUCUUUUACAACAGAGGAUUGAGCAUCA
B11: chr4:110049619:110049852:-|3pUTR|ENSG00000170522|msi1|FALSE|unique (ssRNA)
RNA: GGGAGUUCUACAGUCCGACGAUCUUGUUCAAUGUGACAUAAUAGUAUUAUAAUUGGUUAAGUAGCUUAAUGAUUAGGCAAACUAGAUGAAAAGAUUAGGGGCUUCCACACUGCAUAGAUUACACGCACAUAGCCACGCAUACACAACAGAGGAUUGAGCAUCA
B12: chr9:14618660:14618761:-|3pUTR|ENSG00000175893|msi1|FALSE|unique (ssRNA)
RNA: GGGAGUUCUACAGUCCGACGAUCUUAGCUUUCCACAGGGAUUUCUUGAAAUGCUUUUGUUAUUAAACUCAAAAGGCAGUGAUUAGGAUGAAAUAAUUGUACAUAAUUUAUUUUAGUACUGACAGUGUUACAGAUUCUAAUUUACAACAGAGGAUUGAGCAUCA
B13: ENSG00000070961:be:win_6101|3pUTR|ENSG00000070961|bound_else_gene|NA|bound_elsewhere_windowed (ssRNA)
RNA: GGGAGUUCUACAGUCCGACGAUCUAAAGAUCUUGGAUCCCAUUAUAUAGUAUGUAUAGCUGAAAUCUGUAAUUCAAUCACUUUUUCUCUUUUAUCCUCUAACCAAAAAAUUGUUUAAUUUUGCAUCCCAAAUGUUUUUAAUCUCAACAGAGGAUUGAGCAUCA
B14: chr8:23843870:23844003:-|3pUTR|ENSG00000159167|msi1|FALSE|unique (ssRNA)
RNA: GGGAGUUCUACAGUCCGACGAUCAAUUCCAGAGGACUCUGCUUAAACAAAGCAGUAUAUAAUAACUUUAUUGCAUAUAGAUUUAGUUUUGUAACUUAGCUUUAUUUUUCUUUUCCUGGGAAUGGAAUAACUAUCUCACUUCCACAACAGAGGAUUGAGCAUCA
B15: chr3:167478683:167478996:-|three_prime_utr|ENSG00000174776|control|control|control (ssRNA)
RNA: GGGAGUUCUACAGUCCGACGAUCCUGCCUUUUAUUUUAUUUUAUAUUUAAACUUCAGGAAGUUUUCUCUUCAUGGGAUAAUUUAGUACUGCUUUUAUCUAUCAUCUGUCAAUUUCUCUGUAUUCUUAAUAAAAUAAAUAUUGACAACAGAGGAUUGAGCAUCA
B16: chr5:134606522:134606623:-|3pUTR|ENSG00000152700|msi1_unk|FALSE|overlapping (ssRNA)
RNA: B8 RNA with C83U, C84A, C97U, C98A, C138U, C139A
B17: ENSG00000198589:be:win_9001|3pUTR|ENSG00000198589|bound_else_gene|NA|bound_elsewhere_windowed (ssRNA)
RNA: GGGAGUUCUACAGUCCGACGAUCUUCUUCAGCACUAAUAUUUCUGGGAUUUAAAUAGUAAUGUUUAAAUUAUGGUAAAUGUAAUUUAAAACAUCUCAAUUAAGUCUGUCUAUCAAUAUUGUUCUUCAAGCAUGUUUUAGACCUCAACAGAGGAUUGAGCAUCA

Positions count from the first letter of the chain named. Whole data set: some 5,800 sequences, median “enrichment r” near 0.68, cut for the highest 2% near 11. The list comes from a sample in which the highest values are over-represented; it also holds similar and randomly drawn sequences.

The target of this assay is T1, UNK ZnF1-6 (called full-length). The assay can be described thus: nsRBNS (natural sequence RNA bind-n-seq); RBNS binding buffer (assumed for nsRBNS): 25 mM Tris pH 7.5, 150 mM KCl, 3 mM MgCl2, 0.01% Triton X-100, 500 ug/ml BSA, 20 U/ml SUPERase-In, 4 C; UNK is unkempt and MSI1 is Musashi-1; names of the RNAs are library labels; protein concentration not given here; high values mean tight binding.
B1 showed a binding signal of 5 enrichment R.
On to B2, for which the binding signal is 21 enrichment R.
With B3, the binding signal was determined as 0.591 enrichment R.
The molecule B4 yielded a binding signal of 1.01 enrichment R.
The same measure for B5: 1.32 enrichment R.
Then B6, with 0.932 enrichment R; and B7, with 2.11 enrichment R; and B8, with 2.06 enrichment R.
In turn, B9 gave a binding signal of 5.79 enrichment R.
Then B10, with 3.07 enrichment R.
Then B11, with 14.6 enrichment R; and B12, with 0.961 enrichment R; and B13, with 39 enrichment R.
The same measure for B14: 13.9 enrichment R; for B15: 2.14 enrichment R.
The molecule B16 had a binding signal of 25.7 enrichment R.
The same measure for B17: 0.446 enrichment R.

(Values after PMC12136788.)
